Results from PubChem BioAssay (Tox21).
Results filed as inconclusive are left out. Entries that show only a call come without a potency. Some structures have more than one record in an assay (separate samples or runs), and their calls can disagree. Active and inactive are the calls of the source. Unless noted, the call rests on the fitted dose curve.

Experiments:
[1] = Nuclear factor erythroid 2-related factor 2/antioxidant responsive element (Nrf2/ARE) small molecule agonists: qHTS cell viability counter screen in human keratinocytes (AID 1919968; active means well fitted curve in the direction sought with a large enough effect in the repeat runs; an effect the other way counts as inactive or inconclusive; further: nearly all actives have a fitted effect of over 55% in size)
Method in brief: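 KeratinoSens HaCaT cells, 1,500/well, preincubated 5 h, then exposed to compounds in DMSO for 23 h at 37 C/5% CO2. Viability read as CellTiter-Fluor fluorescence after 1 h, in the same wells as the ARE-luciferase read.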

[2] = Nuclear factor erythroid 2-related factor 2/antioxidant responsive element (Nrf2/ARE) small molecule agonists: luciferase reporter gene qHTS assay in human keratinocytes (AID 1919969); further: nearly all actives have a fitted effect of over 35% in size
[3] = target: Gonadotropin-releasing hormone receptor (Homo sapiens) (UniProt P30968); test: Human gonadotropin-releasing hormone receptor (GnRHR) small molecule agonists, calcium flux assay in GnRHR-HEK293 cells (AID 1920063); further: nearly all actives have a fitted effect of over 35% in size
Method in brief: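 HEK293 cells stably expressing human GnRHR were dye-loaded for 1 h at 37 C. Compound was added in agonist mode and fluorescence (Ex/Em 480/540) recorded kinetically for 3 min. Fifteen concentrations, triplicates.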

[4] = target: KiSS-1 receptor (Homo sapiens) (UniProt Q969F8); test: Human kisspeptin (KISS1R) small molecule agonists, calcium flux assay in KISS1R-HEK293 cells (AID 1920064; active means well fitted curve in the direction sought with a large enough effect in the repeat runs; an effect the other way counts as inactive or inconclusive)
Method in brief: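 HEK293 cells stably expressing human KISS1R were loaded with calcium dye for 1 h at 37 C, then given compound; fluorescence (Ex/Em 480/540) was read kinetically for 3 min. Fifteen concentrations, triplicate.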

[5] = G protein-coupled receptor (GPCR) small molecule agonists, calcium flux assay: HEK293 wild type cell line counter screen (AID 1920065)
Method in brief: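 Wild-type HEK293 cells plated 18 h, loaded with calcium dye 1 h at 37 C, then compounds added in agonist mode (ATP as positive control). Kinetic fluorescence Ex/Em 480/540 recorded 3 min at 1 sec intervals; 15 concentrations, triplicate.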

[6] = p53 small molecule agonists, cell-based qHTS assay with human liver microsomes (AID 1963577);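 further: p53 response element beta-lactamase reporter cells with liver microsomes plus NADPH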
Method in brief: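 Reporter activation was measured by LiveBLAzer fluorescence intensity in p53RE-bla cells, which had been exposed to compounds for 16 h at 37 C alongside 0.5 mg/mL human liver microsomes and 0.5 mg/mL NADPH (final concentrations).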

[7] = p53 small molecule agonists, cell-based qHTS assay with rat liver microsomes (AID 1963578)
Method in brief: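 Compound in DMSO added to p53RE-bla cells 5 h post-plating; rat microsomes/NADPH 0.5 mg/mL final; 16 h, 37 C; LiveBLAzer 2 h RT.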

[8] = p53 small molecule agonists, cell-based qHTS assay with human liver microsomes: qHTS cell viability counter screen (AID 1963579); further: nearly all actives have a fitted effect of over 45% in size
Method in brief: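 HLM-supplemented (0.5 mg/mL final) and NADPH-supplemented (0.5 mg/mL final) p53RE-bla cultures, 4,000 cells per well, were dosed with compounds in DMSO for 16 h at 37 C; luminescent ATP detection (CellTiter-Glo, 30 min, room temperature) quantified surviving cells.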

[9] = p53 small molecule agonists, cell-based qHTS assay with rat liver microsomes: qHTS cell viability counter screen (AID 1963580); further: nearly all actives have a fitted effect of over 45% in size
Method in brief: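 Intracellular ATP, by CellTiter-Glo luminescence, defines viability. HCT-116 p53RE-bla cells, 4,000 per well, were compound-treated in the presence of rat liver microsomes and NADPH for 16 h at 37 C.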

[10] = p53 small molecule agonists, cell-based qHTS assay: qHTS cell viability counter screen (AID 1963581); further: nearly all actives have a fitted effect of over 45% in size
Method in brief: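 p53RE-bla HCT-116 cells, compounds added 5 h after plating and incubated 16 h at 37 C. Cytotoxicity measured in the same wells as intracellular ATP by CellTiter-Glo luminescence after 30 min at room temperature.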

[11] = p53 small molecule agonists, cell-based qHTS assay (AID 1963582; active means well fitted activation curve with a large enough effect in the signal ratio in the repeat runs, not every such curve was filed as active; the % refers to the signal ratio)
Method in brief: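 p53RE-bla reporter cells, compounds added in DMSO after 5 h plating, incubated 16 h at 37 C. Beta-lactamase read via 2 h room-temperature LiveBLAzer B/G FRET substrate, fluorescence intensity.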

[12] = target: 5-hydroxytryptamine receptor 2A (Homo sapiens) (UniProt P28223); test: 5-hydroxytryptamine receptor 2A (HTR2A) small molecule antagonists, cell-based qHTS assay (AID 1963586); further: nearly all actives have a fitted effect of over 45% in size
Method in brief: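 Antagonist-mode intracellular calcium assay: DOI (4 nM) added after 5 min compound pre-incubation at room temperature to dye-loaded HTR2A-CHO cells. Fluorescence followed for 3 min, sampled every second.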

[13] = target: 5-hydroxytryptamine receptor 2A (Homo sapiens) (UniProt P28223); test: 5-hydroxytryptamine receptor 2A (HTR2A) small molecule agonists, cell-based qHTS assay (AID 1963587); further: nearly all actives have a fitted effect of over 30% in size
Method in brief: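 Kinetic calcium-flux fluorescence (2 min, 1 sec intervals) after compound addition in agonist mode. HTR2A-CHO cells were cultured 18 h, then dye-loaded 1 h at 37 C.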

[14] = target: Muscarinic acetylcholine receptor M1 (Homo sapiens) (UniProt P11229); test: Cholinergic receptor muscarinic 1 (CHRM1) small molecule antagonists, cell-based qHTS assay (AID 1963588); further: nearly all actives have a fitted effect of over 40% in size
Method in brief: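 CHRM1-CHO calcium-flux assay, antagonist mode. Cells were seeded 18 h, dye-loaded 1 h at 37 C and given compound for 5 min at RT, then acetylcholine was added at 50nM. FDSS fluorescence was read 3 min; 15 concentrations, three runs.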

[15] = target: Muscarinic acetylcholine receptor M1 (Homo sapiens) (UniProt P11229); test: Cholinergic receptor muscarinic 1 (CHRM1) small molecule agonists, cell-based qHTS assay (AID 1963589); further: nearly all actives have a fitted effect of over 35% in size
Method in brief: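 CHO cells stably expressing human CHRM1 were loaded with calcium dye for 1 h at 37 C, then compound was added in agonist mode. Intracellular calcium fluorescence was followed kinetically at 1 s intervals. Fifteen concentrations were tested in three independent runs.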

[16] = cAMP Responsive Elements (CRE) small molecule agonists, cell-based qHTS assay (AID 1963590)
Method in brief: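 CRE-bla HEK 293T cells, 2,000/well in DMEM with 10% dialyzed FBS and 25 mM HEPES, pre-incubated 18 h at 37 C, then exposed to compound 3 h at 37 C. Beta-lactamase reporter read with LiveBLAzer B/G FRET substrate after 2 h at room temperature.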

[17] = cAMP Responsive Elements (CRE) small molecule antagonists, cell-based qHTS assay (AID 1963591; active means well fitted inhibition curve with a large enough effect in the signal ratio in the repeat runs, not every such curve was filed as active; the % refers to the signal ratio)
Method in brief: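 CRE-bla HEK293T cells plated 18 h, then given compound plus NKH477 at 0.25 uM final for 3 h at 37C. Beta-lactamase reporter read with LiveBLAzer B/G FRET substrate after 2 h at room temperature.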

[18] = target: Beta-2 adrenergic receptor (Homo sapiens) (UniProt P07550); test: Adrenergic beta2 receptor (ADRB2) small molecule antagonists, cell-based qHTS assay (AID 1963592); further: nearly all actives have a fitted effect of over 50% in size; further: potency means the concentration at half of the fitted maximal effect
Method in brief: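 Cells (CHO, stable ADRB2 overexpression) incubated 18-20hr at 37C; compounds added from DMSO; agonist mix (1nM isoproterenol, 100uM IBMX, 25uM Ro-20-1724) added; 0.5hr RT; d2-cAMP and anti-cAMP-cryptate added; 1hr RT; 665/615 nm read.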

[19] = target: Beta-2 adrenergic receptor (Homo sapiens) (UniProt P07550); test: Adrenergic beta2 receptor (ADRB2) small molecule agonists, cell-based qHTS assay (AID 1963593);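 further: CHO cells stably overexpressing human ADRB2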
Method in brief: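 CHO cells stably over-expressing ADRB2 were plated overnight at 37C, then dosed with compounds plus a stimulation mix containing 100uM IBMX and 25uM Ro-20-1724 for 0.5hr at room temperature. cAMP was measured by HTRF competition, 1hr.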

[20] = target: D(2) dopamine receptor (Homo sapiens) (UniProt P14416); test: Dopamine D2 receptor (DRD2) small molecule agonists, cell-based qHTS assay (AID 1963594); further: nearly all actives have a fitted effect of over 35% in size
Method in brief: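 cAMP accumulation in DRD2-HEK293 cells measured by HTRF after 1 h detection; compounds added 10 min before NKH477 (200nM […]) forskolin-analogue stimulation, 30 min at room temperature, with Ro20-1724 present at 0.1 mM final.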

5-hydroxytryptamine receptor 2A (Homo sapiens), sequence (P28223 whole entry, looked up): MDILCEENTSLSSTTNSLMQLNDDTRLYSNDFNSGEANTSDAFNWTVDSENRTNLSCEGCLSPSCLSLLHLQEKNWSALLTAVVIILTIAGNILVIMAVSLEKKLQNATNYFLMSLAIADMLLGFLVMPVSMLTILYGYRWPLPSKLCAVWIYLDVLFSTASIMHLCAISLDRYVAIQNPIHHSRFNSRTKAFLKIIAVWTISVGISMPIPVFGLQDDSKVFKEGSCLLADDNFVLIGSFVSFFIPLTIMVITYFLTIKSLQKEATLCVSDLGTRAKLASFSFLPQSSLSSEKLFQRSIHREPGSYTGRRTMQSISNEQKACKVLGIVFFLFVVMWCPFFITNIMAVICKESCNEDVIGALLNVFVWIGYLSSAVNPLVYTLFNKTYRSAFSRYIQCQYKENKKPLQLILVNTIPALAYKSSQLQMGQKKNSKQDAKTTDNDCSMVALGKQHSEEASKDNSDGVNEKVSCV
Beta-2 adrenergic receptor (Homo sapiens), sequence (P07550 whole entry, looked up): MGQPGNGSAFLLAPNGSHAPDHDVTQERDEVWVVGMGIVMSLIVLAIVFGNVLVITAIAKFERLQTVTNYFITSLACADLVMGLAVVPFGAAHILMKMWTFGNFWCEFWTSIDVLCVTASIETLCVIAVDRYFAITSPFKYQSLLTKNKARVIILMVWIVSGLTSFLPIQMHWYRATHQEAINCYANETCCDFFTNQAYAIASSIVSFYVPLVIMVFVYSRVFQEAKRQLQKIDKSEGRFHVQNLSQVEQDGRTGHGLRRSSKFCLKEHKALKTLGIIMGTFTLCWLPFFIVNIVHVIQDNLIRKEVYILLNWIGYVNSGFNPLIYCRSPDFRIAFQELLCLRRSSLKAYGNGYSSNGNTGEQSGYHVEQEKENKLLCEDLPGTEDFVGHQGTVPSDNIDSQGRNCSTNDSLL
Muscarinic acetylcholine receptor M1 (Homo sapiens), sequence (P11229 whole entry, looked up): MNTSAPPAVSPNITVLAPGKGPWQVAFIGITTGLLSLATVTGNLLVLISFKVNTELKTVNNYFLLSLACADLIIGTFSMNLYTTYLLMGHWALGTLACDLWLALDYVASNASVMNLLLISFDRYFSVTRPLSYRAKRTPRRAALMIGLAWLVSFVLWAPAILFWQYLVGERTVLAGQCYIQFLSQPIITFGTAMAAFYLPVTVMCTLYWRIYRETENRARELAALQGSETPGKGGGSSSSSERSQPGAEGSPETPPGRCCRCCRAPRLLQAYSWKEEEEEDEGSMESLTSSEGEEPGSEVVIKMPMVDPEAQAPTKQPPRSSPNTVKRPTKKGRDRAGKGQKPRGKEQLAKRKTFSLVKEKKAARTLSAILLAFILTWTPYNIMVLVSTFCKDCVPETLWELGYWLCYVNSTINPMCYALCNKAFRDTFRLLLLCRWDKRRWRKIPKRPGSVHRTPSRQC
D(2) dopamine receptor (Homo sapiens), sequence (P14416 whole entry, looked up): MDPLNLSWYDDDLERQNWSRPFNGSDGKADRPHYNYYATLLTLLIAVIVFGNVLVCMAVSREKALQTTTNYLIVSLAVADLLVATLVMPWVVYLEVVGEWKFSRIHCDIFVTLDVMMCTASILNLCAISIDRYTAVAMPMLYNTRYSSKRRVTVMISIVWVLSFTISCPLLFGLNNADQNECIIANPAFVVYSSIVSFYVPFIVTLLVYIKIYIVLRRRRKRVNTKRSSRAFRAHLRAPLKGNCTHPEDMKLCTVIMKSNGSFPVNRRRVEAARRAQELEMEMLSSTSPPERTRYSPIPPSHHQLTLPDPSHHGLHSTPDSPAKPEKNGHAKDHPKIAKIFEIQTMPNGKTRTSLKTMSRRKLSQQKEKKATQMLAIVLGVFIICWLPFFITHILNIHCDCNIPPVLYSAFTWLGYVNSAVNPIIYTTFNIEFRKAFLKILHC
Gonadotropin-releasing hormone receptor (Homo sapiens), sequence (P30968 whole entry, looked up): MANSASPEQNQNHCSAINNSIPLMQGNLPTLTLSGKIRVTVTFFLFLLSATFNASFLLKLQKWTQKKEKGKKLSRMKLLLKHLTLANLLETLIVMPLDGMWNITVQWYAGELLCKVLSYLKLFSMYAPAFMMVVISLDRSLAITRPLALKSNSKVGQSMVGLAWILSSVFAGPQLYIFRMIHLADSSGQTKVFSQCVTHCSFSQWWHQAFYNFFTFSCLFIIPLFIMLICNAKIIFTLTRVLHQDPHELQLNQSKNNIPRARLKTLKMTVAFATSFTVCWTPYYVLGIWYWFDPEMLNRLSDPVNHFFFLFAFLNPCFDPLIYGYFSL
KiSS-1 receptor (Homo sapiens), sequence (Q969F8 whole entry, looked up): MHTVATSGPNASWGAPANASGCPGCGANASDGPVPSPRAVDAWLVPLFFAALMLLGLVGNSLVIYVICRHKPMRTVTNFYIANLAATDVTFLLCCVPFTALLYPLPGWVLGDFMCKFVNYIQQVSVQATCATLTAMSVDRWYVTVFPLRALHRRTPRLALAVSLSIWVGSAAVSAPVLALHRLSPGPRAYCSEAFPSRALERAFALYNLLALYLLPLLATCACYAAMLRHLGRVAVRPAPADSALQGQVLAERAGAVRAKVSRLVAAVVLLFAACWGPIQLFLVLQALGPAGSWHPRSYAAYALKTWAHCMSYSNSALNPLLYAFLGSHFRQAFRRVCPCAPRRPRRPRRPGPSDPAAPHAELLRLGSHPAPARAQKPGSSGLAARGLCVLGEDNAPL

Row | SMILES | Potency [1] | Potency [2] | Potency [3] | Potency [4] | Potency [5] | Potency [6] | Potency [7] | Potency [8] | Potency [9] | Potency [10] | Potency [11] | Potency [12] | Potency [13] | Potency [14] | Potency [15] | Potency [16] | Potency [17] | Potency [18] | Potency [19] | Potency [20]
1 | Cc1ccc(C(C)(C)C)cc1 | inactive | inactive | inactive | inactive | inactive | inactive | inactive | inactive | inactive | inactive | inactive | inactive | inactive | inactive | inactive | inactive | inactive | inactive | inactive | inactive
2 | CCCCOCCOCCOCCO | inactive | inactive | inactive | inactive | inactive | inactive | inactive | inactive | inactive | inactive | inactive | inactive | inactive | inactive | inactive | inactive | inactive | 30.3 µM (active) and inactive | inactive | inactive
3 | CC(=O)OC/C=C/c1ccccc1 | inactive | inactive | inactive | inactive | inactive | inactive | inactive | inactive | inactive | inactive | inactive | inactive | inactive | inactive | inactive | inactive | inactive | inactive | inactive | inactive
4 | [Cl][Dy]([Cl])[Cl] | inactive | inactive | inactive | inactive | inactive | inactive | inactive | inactive | inactive | inactive | inactive | inactive | inactive | inactive | inactive | inactive | inactive | inactive | inactive | inactive
5 | CC(=O)c1ccc2c(c1)CCCC2 | inactive | inactive | inactive | inactive | inactive | inactive | inactive | inactive | inactive | inactive | inactive | inactive | inactive | inactive | inactive | inactive | inactive | inactive | inactive | inactive
6 | COc1cc(C(=O)NCc2ccc(OCCN(C)C)cc2)cc(OC)c1OC | inactive | inactive | inactive | inactive | inactive | inactive | inactive | inactive | inactive | inactive | inactive | inactive | inactive | inactive | inactive | inactive | inactive | inactive | inactive | inactive
7 | O=[Si]=O | inactive | inactive | inactive | inactive | inactive | inactive | inactive | inactive | inactive | inactive | inactive | inactive | inactive | inactive | inactive | inactive | inactive | inactive | inactive | inactive
